The structures appear in SMILES notation. ± gives the standard deviation of the averaged measurements.

The test system of the assay is E. coli BW25113 marRABp lux reporter. As to the kind of experiment: promoter activity interaction Z-score (Lux/OD deviation from empty-vector control); higher = stronger promoter induction by the compound. The protocol:
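E. coli BW25113 (wild type or ΔmarA/ΔsoxS/Δrob) carrying pTU175 luxCDABE promoter reporters was grown in LB in 384-well plates at 37°C with each of 94 compounds at 4 two-fold concentrations, in biological duplicates. Luminescence and OD600 were read every 30 min for 12 h and integrated as AUC over 8 h (0-8 h WT, 1-9 h mutants). Lux AUC was divided by OD AUC; the interaction score is the residual of a Huber robust fit of each promoter against the empty-vector control, then Z-transformed per promoter.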

Turning to `COc1cc(Cc2cnc(N)nc2N)cc(OC)c1OC` [Trimethoprim], the “promoter activity interaction Z-score” value was -0.00717 ± 0.14 (0.073 µg/ml, genetic background: wild type); 0.354 ± 0.26 (0.073 µg/ml, genetic background: ΔmarA); 0.118 ± 0.14 (0.073 µg/ml, genetic background: Δrob); 0.299 ± 0.38 (0.073 µg/ml, genetic background: ΔsoxS); 1.11 ± 0.81 (0.15 µg/ml, genetic background: wild type); 1.71 ± 0.26 (0.15 µg/ml, genetic background: ΔmarA). Besides, the “promoter activity interaction Z-score” value reads like this: (0.15 µg/ml, genetic background: Δrob) 0.43 ± 0.16; (0.15 µg/ml, genetic background: ΔsoxS) 0.811 ± 0.45; (0.29 µg/ml, genetic background: wild type) 0.921 ± 0.63; (0.29 µg/ml, genetic background: ΔmarA) 1.36 ± 0.27; (0.29 µg/ml, genetic background: Δrob) 0.367 ± 0.12; (0.29 µg/ml, genetic background: ΔsoxS) 0.729 ± 0.19. Besides, the “promoter activity interaction Z-score” value was determined as 0.146 ± 0.067 (0.58 µg/ml, genetic background: wild type); 0.423 ± 0.12 (0.58 µg/ml, genetic background: ΔmarA); 0.143 ± 0.17 (0.58 µg/ml, genetic background: Δrob); 0.484 ± 0.068 (0.58 µg/ml, genetic background: ΔsoxS).
For `CC(C)Cc1ccc(C(C)C(=O)O)cc1` (stereo not drawn) [Ibuprofen], the “promoter activity interaction Z-score” value came to 0.196 ± 0.28 (12.9 µg/ml, genetic background: wild type); 0.232 ± 0.58 (12.9 µg/ml, genetic background: ΔmarA); 0.124 ± 0.06 (12.9 µg/ml, genetic background: Δrob); 0.193 ± 0.14 (12.9 µg/ml, genetic background: ΔsoxS); 0.212 ± 0.12 (25.8 µg/ml, genetic background: wild type); 0.172 ± 0.49 (25.8 µg/ml, genetic background: ΔmarA). The “promoter activity interaction Z-score” value is 0.0582 ± 0.32 (25.8 µg/ml, genetic background: Δrob); 0.0302 ± 0.03 (25.8 µg/ml, genetic background: ΔsoxS); 0.119 ± 0.036 (51.6 µg/ml, genetic background: wild type); -0.396 ± 0.089 (51.6 µg/ml, genetic background: ΔmarA); 0.159 ± 0.17 (51.6 µg/ml, genetic background: Δrob); -0.0798 ± 0.073 (51.6 µg/ml, genetic background: ΔsoxS). The “promoter activity interaction Z-score” value by setting is: (103.1 µg/ml, genetic background: wild type) -0.239 ± 0.093; (103.1 µg/ml, genetic background: ΔmarA) 0.541 ± 0.8; (103.1 µg/ml, genetic background: Δrob) 0.0177 ± 0.01; (103.1 µg/ml, genetic background: ΔsoxS) -0.0508 ± 0.43.
Consider `C[C@H](CCC(=O)O)[C@H]1CC[C@H]2[C@@H]3CC[C@@H]4C[C@H](O)CC[C@]4(C)[C@H]3C[C@H](O)[C@]12C` [Deoxycholic acid], for which the “promoter activity interaction Z-score” value is -0.31 ± 0.18 (24.5 µg/ml, genetic background: wild type); -0.0533 ± 0.055 (24.5 µg/ml, genetic background: ΔmarA); -0.148 ± 0.14 (24.5 µg/ml, genetic background: Δrob); -0.343 ± 0.17 (24.5 µg/ml, genetic background: ΔsoxS); -0.0619 ± 0.22 (49.1 µg/ml, genetic background: wild type); -0.261 ± 0.22 (49.1 µg/ml, genetic background: ΔmarA). Also, the “promoter activity interaction Z-score” value (49.1 µg/ml, genetic background: Δrob) was -0.128 ± 0.13; the “promoter activity interaction Z-score” value (49.1 µg/ml, genetic background: ΔsoxS) was -0.203 ± 0.24; the “promoter activity interaction Z-score” value (98.1 µg/ml, genetic background: wild type) is -0.0956 ± 0.065; the “promoter activity interaction Z-score” value (98.1 µg/ml, genetic background: ΔmarA) was -0.111 ± 0.12; the “promoter activity interaction Z-score” value (98.1 µg/ml, genetic background: Δrob) is -0.283 ± 0.077; the “promoter activity interaction Z-score” value (98.1 µg/ml, genetic background: ΔsoxS) is -0.336 ± 0.16. Besides, the “promoter activity interaction Z-score” value (196.3 µg/ml, genetic background: wild type) was -0.225 ± 0.38; the “promoter activity interaction Z-score” value (196.3 µg/ml, genetic background: ΔmarA) was -0.118 ± 0.15; the “promoter activity interaction Z-score” value (196.3 µg/ml, genetic background: Δrob) was -0.197 ± 0.065; the “promoter activity interaction Z-score” value (196.3 µg/ml, genetic background: ΔsoxS) was -0.366 ± 0.062.

Source of the values: the supplement of paper PMC12282887.
